Source: PubChem
Sampled rows, rich in hits. Any-hit rate of the full collection: about 2%.
APOBEC3A inh – APOBEC3A ssDNA deaminase inhibitors, primary screen, selectivity assay for APOBEC3G inhibitor project, biochemical, FAM/TAMRA oligo cleavage fluorescence; DNA dC->dU-editing enzyme APOBEC-3A (Homo sapiens), P31941; recombinant A3A, FAM/TAMRA ssDNA deamination fluorescence; inhibition, % at 20 µM; 330,000 tested, 0.41% active; AID 493011, 2011;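 active means at least 40% inhibition at 20 µM here, with at most 30% in a related deaminase screen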
GC-B act – human GC-B receptor activators, primary screen, HEK293 GC-B cells, cGMP TR-FRET, EC30 CNP; Atrial natriuretic peptide receptor 2 (Homo sapiens), P20594; 0% at EC30 CNP, 100% saturating CNP; activation, % at 10 µM; 370,000 tested, 0.11% active;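 active means activation at 10 µM reaching about 35% in either raw or pattern-adjusted values, limit read from the data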
Neddyl block – inhibitors of cullin neddylation, primary screen, biochemical, TR-FRET, uHTS, NAE and Ubc12 | NEDD8-conjugating enzyme Ubc12 (Homo sapiens) + NEDD8-activating enzyme E1 regulatory … | inhibition, % at 25 µM | 360,000 tested, 0.58% active; in the data active means inhibition above about 36%
NPR1 activator – GC-A stimulated cGMP production enhancers – HEK293 GC-A cells, cGMP TR-FRET, EC30 ANP, primary screen. Atrial natriuretic peptide receptor 1 (Homo sapiens), P16066. 0% at EC30 ANP, 100% saturating ANP. activation, % at 10 µM. 370,000 tested, 0.14% active. AID 1671463, 2021; in the data active means activation above about 40%
Target sequence (P16066 whole entry, looked up): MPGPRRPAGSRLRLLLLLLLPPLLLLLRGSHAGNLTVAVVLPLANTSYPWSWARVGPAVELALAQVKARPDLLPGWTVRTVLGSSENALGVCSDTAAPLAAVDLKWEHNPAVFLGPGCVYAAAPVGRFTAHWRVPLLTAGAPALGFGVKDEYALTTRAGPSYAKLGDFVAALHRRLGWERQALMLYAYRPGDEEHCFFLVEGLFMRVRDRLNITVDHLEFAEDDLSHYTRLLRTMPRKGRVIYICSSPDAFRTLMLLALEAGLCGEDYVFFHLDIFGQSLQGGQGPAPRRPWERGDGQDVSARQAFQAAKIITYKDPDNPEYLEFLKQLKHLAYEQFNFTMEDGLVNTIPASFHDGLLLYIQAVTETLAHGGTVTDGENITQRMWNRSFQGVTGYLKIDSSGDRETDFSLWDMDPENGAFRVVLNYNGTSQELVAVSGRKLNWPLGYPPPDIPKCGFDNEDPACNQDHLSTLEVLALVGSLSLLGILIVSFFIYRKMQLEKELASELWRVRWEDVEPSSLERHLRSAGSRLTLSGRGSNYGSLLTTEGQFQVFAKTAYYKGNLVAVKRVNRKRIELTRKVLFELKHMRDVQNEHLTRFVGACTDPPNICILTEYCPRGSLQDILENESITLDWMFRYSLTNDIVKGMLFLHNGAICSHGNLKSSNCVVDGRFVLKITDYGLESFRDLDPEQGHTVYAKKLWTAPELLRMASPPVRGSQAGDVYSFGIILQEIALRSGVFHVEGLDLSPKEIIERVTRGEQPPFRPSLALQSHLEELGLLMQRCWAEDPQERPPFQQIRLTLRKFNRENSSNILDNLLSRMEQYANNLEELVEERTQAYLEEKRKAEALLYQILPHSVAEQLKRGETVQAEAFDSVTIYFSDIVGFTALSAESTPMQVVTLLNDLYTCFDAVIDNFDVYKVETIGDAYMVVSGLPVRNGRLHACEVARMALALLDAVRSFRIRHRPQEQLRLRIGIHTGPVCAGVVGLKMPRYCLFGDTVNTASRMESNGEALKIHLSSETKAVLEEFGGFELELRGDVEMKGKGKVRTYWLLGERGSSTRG
PfG6PD inh – PfG6PD enzyme inhibitors, primary screen, biochemical, fluorescence intensity, uHTS; glucose-6-phosphate dehydrogenase-6-phosphogluconolactonase (Plasmodium falciparum 3D7); PfGluPho enzyme, NADPH resazurin-diaphorase fluorescence; inhibition, % at 20 µM; 350,000 tested, 0.78% active; AID 504690, 2011;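 active means inhibition reaching at least a set limit at 20 µM in the primary screen, cut at about 59% in these data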
APOBEC3G inh – APOBEC3G DNA deaminase inhibitors, primary screen, biochemical, fluorescence, single-stranded DNA substrate, uHTS | DNA dC->dU-editing enzyme APOBEC-3G (Homo sapiens), Q9HC16 | recombinant A3G, ssDNA deamination FAM/TAMRA fluorescence | inhibition, % at 20 µM | 330,000 tested, 0.28% active;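 active means inhibition of at least 40% at 20 µM, with no more than 30% in the related APOBEC3A deaminase screen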
Hits are given with their value; . = inactive; / = not tested or not shown.

SMILES | APOBEC3A inh | GC-B act | Neddyl block | NPR1 activator | PfG6PD inh | APOBEC3G inh
Cc1ccccc1N1C(=O)NC(=O)/C(=C\c2cnn(-c3ccccc3)c2)C1=O | . | . | . | 45 | . | .
CCCCN1CCN(C(=O)COc2cc(=O)n(C)c3ccccc23)CC1 | / | . | / | . | / | /
C=C(C=O)CC1CC(O)[C@]2(C)OC3CC4OC5C[C@]6(C)O[C@]7(C)CCC8OC9C[C@]%10(C)OC%11C(C)=CC(=O)OC%11CC%10OC9C[C@@H](C)C8OC7CC6O[C@]5(C)C/C=C\C4OC3CC2O1 (stereo partly drawn) | / | . | / | . | / | /
COCCCn1c(N)c(C(=O)OCCOC)c2nc3ccccc3nc21 | . | . | / | . | . | .
O=C(NCCN1CCC2(CC1)C(=O)NCN2c1ccccc1)c1ccc(F)cc1 | / | . | / | . | / | /
CCCC(=O)N1c2ccc(Cl)cc2C(c2ccccc2)=NCC1C(=O)NC(C)(C)C (stereo not drawn) | / | . | / | . | / | /
C=C1[C@@H](C)C2[C@H](Cc3ccccc3)NC(=O)[C@]23[C@H](OC(C)=O)/C=C/[C@@](C)(O)C(=O)[C@@H](C)C/C=C/[C@H]3[C@@H]1O (stereo partly drawn) | / | . | / | . | / | /
O=C1NC(=O)C(=Cc2ccc(-c3ccc(Cl)cc3)o2)C(=O)N1 | . | / | . | / | 77 | .
Cn1c(=O)c2c(nc(N/N=C/c3c(O)n(C4CCCCC4)c(=S)[nH]c3=O)n2C)n(C)c1=O | . | . | 42 | . | . | .
O=C1NC(=O)C(=Cc2ccc(Sc3ccccc3)o2)C(=O)N1 | . | 49 | . | 51 | . | .
C=C1C(=O)C(C)=C2C(=O)N3Cc4[nH]c5ccccc5c4CC3(C(=O)OC)C12 (stereo not drawn) | / | . | / | . | / | /
CCn1nc(-c2ccccc2)nc2c(=O)n(C)c(=O)nc1-2 | . | / | . | / | 95 | .
O=C1NC(=O)C(=Cc2ccc(-c3ccc(S(=O)(=O)N4CCOCC4)cc3)o2)C(=O)N1 | . | . | . | . | 73 | .
CN1C(=O)/C(=C/c2ccc(Cl)s2)C(=O)NC1=S | / | . | . | . | 63 | /
CCOC(=O)CC[C@@H]1CC[C@]2(CCCN(Cc3cccnc3)C2)O1 | / | . | / | . | / | /
O=C(O)c1ccc(-[n+]2c(-c3ccccc3)cc(-c3ccccc3)cc2-c2ccccc2)cc1 | . | . | . | . | . | .
CCN(CC)C(=O)Cn1cc(/C=C2\C(=O)NC(=O)N(c3ccccc3F)C2=O)c2ccccc21 | . | . | . | 44 | . | .
CCN1/C(=C/C=C/C2=[N+](CC)c3ccccc3C2(C)C)C(C)(C)c2ccccc21 | / | 43 | . | . | . | /
Cc1c(C(=O)Nc2ccccc2)c2cc(O)ccc2n1Cc1ccccc1 | . | . | . | 61 | . | .
O=C1CC=C2C3CC4N(CCC45c4cc(O)c(O)cc4N1C25)CC3=CCBr (stereo not drawn) | / | . | 49 | . | 126 | /
O=C(CN1C(=O)[C@@H](Cc2ccc(O)cc2)N=C(c2ccccc2)c2ccccc21)NC1CCCCC1 | / | . | / | . | / | /
CC(=O)c1ccc2c(c1)C1C(Cl)C(Sc3ccccc3[N+](=O)[O-])CC1C(c1ccccc1)N2 (stereo not drawn) | . | . | . | . | . | .
CC(=O)c1ccc2c(c1)C1C(Cl)C(Sc3ccccc3[N+](=O)[O-])CC1C(c1ccccc1[N+](=O)[O-])N2 (stereo not drawn) | . | 75 | . | . | 59 | .
COC(=O)c1c(N)n(Cc2ccc(OC)cc2)c2nc3ccccc3nc12 | . | 43 | / | 48 | . | .
O=[N+]([O-])c1ccccc1Cl | . | . | . | . | . | .
SMILES | APOBEC3A inh | GC-B act | Neddyl block | NPR1 activator | PfG6PD inh | APOBEC3G inh
CC[N+]12CCC(CC1)C(=C(c1ccccc1)c1ccccc1)C2 | . | . | . | . | . | .
Cc1cc(N2CCNC[C@H]2C)ccc1N1CC[C@H](O)C1 | / | . | / | . | / | /
CCOC(=O)c1c(N)n(Cc2ccc(OC)cc2)c2nc3ccccc3nc12 | / | 44 | / | 46 | / | /
CN1C(=O)C(=Cc2ccc(Sc3ccccc3)o2)C(=O)N(C)C1=O | . | . | . | 46 | . | .
CC(=O)c1c(C)n(Cc2ccccc2Cl)c2ccc(O)cc12 | . | . | . | 83 | . | .
CCC[N+]12CCC(CC1)C(C(O)(c1ccccc1)c1ccccc1)C2 (stereo not drawn) | . | . | . | . | . | .
Clc1cc(Cl)cc(CN2Cc3ccccc3-n3nncc3C2)c1 | / | . | / | . | / | /
Cc1ccc2c(C)c3ccc4ccccc4c3c[n+]2c1 | / | . | 64 | . | . | /
Cc1ccsc1/C=C1\C(=O)NC(=S)N(C)C1=O | . | . | . | . | . | .
CC(NC(=O)OCc1ccccc1)[P+](=O)O (stereo not drawn) | / | . | / | . | / | /
CC(C)(C)NC(=O)C1CN=C(c2ccccc2)c2cc(Cl)ccc2N1C(=O)C1CCC1 (stereo not drawn) | / | . | / | . | / | /
Cc1ccc(-c2cc(-c3ccc(C)cc3)[n+](-c3ccc(C(=O)O)cc3)c(-c3ccc(C)cc3)c2)cc1 | . | . | 36 | . | . | .
COCCOC(=O)c1c(N)n(Cc2ccc(OC)cc2)c2nc3ccccc3nc12 | . | 47 | / | 47 | . | .
O=C1NC(=O)C(=Cc2ccc(-c3ccc(F)cc3O)o2)C(=O)N1 | . | . | . | 57 | . | .
C[N+]1=C(N)NC2=C3CCCCC3ONC2C1 (stereo not drawn) | / | . | / | . | / | /
COC(=O)c1c(C)n(Cc2ccco2)c2ccc(O)cc12 | . | . | . | 47 | . | .
CN1C[C@H](O)[C@H]2C[C@@H]1c1ccccc1O2 | / | . | / | . | / | /
CN1CC[C@@]2(C)c3cc(O)ccc3N(C)C2O1 (stereo partly drawn) | . | / | . | / | 64 | .
COC1C(O)C(C)OC(OC2C(Oc3cccc4c(O)c5c(=O)oc6ccc(C)c7c(=O)oc(c34)c5c67)OC(C)C(O)C2O)C1O (stereo not drawn) | / | . | 40 | . | . | /
COc1cc(/C=C/c2nc3ccccc3c(=O)n2-c2ccc(O)cc2)ccc1O | . | 35 | . | . | . | .
CC(NC(=O)OC1CC2CCC1(C)C2(C)C)P(=O)(Oc1ccccc1)Oc1ccccc1 (stereo not drawn) | / | . | / | . | / | /
O=[N+]([O-])c1ccc(O)c([N+](=O)[O-])c1 | . | . | . | . | . | .
